# Bioassay records (PubChem BioAssay)
# Most compounds without a hit are left out; they make up all but 3.9% or so of the library.
# Anthrax LF prot = blocks Bacillus anthracis lethal factor protease. P15917. multiplex microsphere protease cleavage assay, LF. inhibition, % at 10 µM. 360,000 tested, 0.12% active; further: plate controls were buffer without enzyme for full effect and enzyme alone for no effect
# BH1578 lux ind = induces V. cholerae light production without autoinducers | V. cholerae BH1578 lux reporter, luminescence, 6 h | activation, % at 18.7 µM | 350,000 tested, 0.16% active; in the data active means activation mostly above about 9.7%, no sharp cut-off; inconclusive means no clear call, values can overlap the other calls; inactive means mostly below about 3.7%
# BoNT F protease = blocks Botulinum neurotoxin F light chain protease; Multiplex microsphere protease cleavage assay, flow cytometry; inhibition, % at 10 µM; 360,000 tested, 0.22% active; in the data active means inhibition above about 35%, passing the limit was not always enough; inconclusive means no clear call, values can overlap the other calls; further: plate controls were buffer without enzyme for full effect and enzyme alone for no effect
# MazF activator = MazEF (E. coli) toxin RNase activation; FAM/BHQ RNA-DNA oligo cleavage fluorescence, 5 h; activation, % at 20 µM; P0AE70; AID 504720; 350,000 tested, 0.32% active; in the data active means activation above about 50%
# Target sequence (P0AE70 whole entry, looked up): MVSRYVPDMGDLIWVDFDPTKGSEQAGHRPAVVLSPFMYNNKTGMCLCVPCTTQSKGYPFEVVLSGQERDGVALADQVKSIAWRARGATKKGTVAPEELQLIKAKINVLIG
# BoNT-A LC inh2 = blocks Botulinum neurotoxin A light chain protease; multiplex microsphere protease substrate cleavage, flow cytometry; inhibition, % at 10 µM; 360,000 tested, 0.17% active; AID 588499; further: plate controls were buffer without enzyme for full effect and enzyme alone for no effect
# Autofluor counter = flagged as autofluorescent in microsphere protease counterscreen. 360,000 tested, 3.1% active. compound autofluorescence counterscreen, microsphere flow cytometry; hits give high values. AID 624483. fluorescence intensity (concentration not given with the values); in the data active means fluorescence intensity above about 16000; inconclusive means no clear call, values can overlap the other calls
# * hit, by the source's call; i = inactive; ? = inconclusive; nt = no result given. Unless noted, no stated cut-off is given here; in the data, active means inhibition above about 30%; inconclusive means no clear call, values can overlap the other calls; inactive means below that.
SMILES,Anthrax LF prot,BH1578 lux ind,BoNT F protease,MazF activator,BoNT-A LC inh2,Autofluor counter
Cn1c(=O)c(C(=O)CN2CC(=O)Nc3ccccc32)c(N)n(Cc2ccccc2)c1=O,2,-1,-2,6,0,3945
Cc1ccc(Cn2c(=S)[nH]c3ccc(N4CCOCC4)cc3c2=O)o1,0,-1,-6,1,0,5817
Clc1cccc(N/N=C(\Cc2nc3ccccc3[nH]2)c2ccccc2)c1,4,0,17,72*,2,10327
Cc1ccc(C(=O)Nc2cccc(NC(=O)c3ccc(C)o3)n2)o1,3,0,15,12,2,3128
CC(C)NC(=O)N(C)C[C@@H]1Oc2ccc(NC(=O)CCN3CCOCC3)cc2CC(=O)N([C@@H](C)CO)C[C@@H]1C,5,0,0,-72,0,4282
C=C(C)C1CC=C(C)/C(=N/NC(=O)c2ccc(NC(=O)CCC)cc2)C1 (centres undefined),0,0,-4,5,?,16939*
CC(C)(C)c1ccc(C(=O)CC(=O)c2cc(Cl)ccc2O)cc1,-1,i,-1,3,-1,21100*
O=C1c2ccccc2C(=O)N1Cc1nc(-c2ccncc2)no1,-1,-4,1,6,0,7753
NNC(=O)c1cn2ccccc2n1,-5,4,1,1,?,19411*
O=S1(=O)C[C@H](N2CCN(CCO)CC2)[C@@H](COCc2ccccc2)N1,0,nt,-7,nt,0,6173
COc1cc(OC)cc(C(=O)NC2CCSC2=O)c1 (centres undefined),-2,i,-4,3,-1,17088*
Cc1c(C)c2cc(Cl)c(O)c(CN(C)C)c2oc1=O,-6,0,4,-2,0,5660
O=C(Nc1c(Cl)cc(Cl)cc1-c1nc2ccccc2s1)c1ccc(Br)o1,0,0,-6,4,?,17431*
CCOc1ccc(NC(=O)CN(C)Cc2cc(=O)n3c(-c4ccccc4)csc3n2)cc1OCC,-4,0,1,1,2,4222
Cc1cccc(NC(=O)CN(C)S(=O)(=O)c2ccc(Br)cc2)n1,-4,i,-4,-3,?,17225*
O=[N+]([O-])c1cc(/C=N/OCc2c(Cl)cccc2Cl)ccc1N1CCOCC1,-6,-27,-3,2,1,22744*
Cc1ccc(C)c(NC(=O)CN2C(=O)CC(C)S(=O)(=O)c3ccccc32)c1 (centres undefined),-2,i,-9,-5,-4,4776
Cc1c(C(=O)N2CCC3(CC2)OCCO3)oc2ccccc12,5,1,6,-2,4,18025*
COC(=O)C1=CN(c2ccc(OC)cc2)C=C(C(=O)OC)C1c1ccc(C)c([N+](=O)[O-])c1,0,-5,-3,2,1,1987
CC(C)C(NS(=O)(=O)c1cc(C(=O)O)ccc1Cl)C(=O)O (centres undefined),2,0,-3,10,0,3721
Cc1nn(C)c(C)c1/C=N/NC(=O)C(C)(C)Oc1ccc(Cl)cc1,-5,i,-2,-2,?,24501*
COc1ccc(N2CCN(CCCNC(=O)C3(S(=O)(=O)c4ccc(Cl)cc4)CC3)CC2)cc1,-7,1,-16,6,?,26083*
CC(C)(C)Nc1nc(SCc2ccccc2)nc(N2CCOCC2)n1,-5,3,-7,-10,?,23358*
Cc1ccc(S(=O)(=O)N(C)C)cc1NC(=O)CCCNC(=O)c1ccc(Cl)cc1,8,-3,-16,9,1,4343
CC1CCCC(NC(=O)NC(=O)COC(=O)C2=NN(c3ccccc3)C(=O)CC2)C1C (centres undefined),-2,-3,2,2,0,3715
SMILES,Anthrax LF prot,BH1578 lux ind,BoNT F protease,MazF activator,BoNT-A LC inh2,Autofluor counter
N#C/C(=C/C=C/c1ccccc1)C(=O)Nc1ccccc1,-1,0,-10,-3,?,18225*
CC(=O)Nc1ccc(N(CC(=O)NC2CCCCC2)C(=O)Cn2nnc(-c3ccccc3)n2)cc1,0,-1,8,5,-1,4051
COc1ccc(NC(=O)/C(C#N)=C/c2cc(C)n(-c3ccc(N4CCOCC4)c([N+](=O)[O-])c3)c2C)cc1,-4,-2,-6,-12,-1,7955
CCOC(=O)C(C)n1cnc2c(nnn2Cc2ccc(C)cc2)c1=O (centres undefined),0,-2,0,-16,?,20875*
CC1CCc2cc(F)ccc2N1C(=O)CSc1nnc(-c2cccs2)n1C (centres undefined),-3,i,-3,4,?,23587*
CC(C)c1ccc(N2CC(C)(C)C2=O)cc1,-5,0,0,5,1,4443
Cc1cccc(-c2nc(=S)c3c(n2Cc2ccco2)CCCC3)c1,-10,0,1,2,3,22703*
